Laboratory results reported in PubChem BioAssay (EPA / NIEHS).
Inconclusive results are not listed. The source made the active and inactive calls. Rule for the calls: active = hit-call score of the fitted dose curve at least 0.9, where 1 is the maximum; inconclusive = response in the unintended direction; inactive = score below 0.9.

How the values were obtained:
[1] = Tanguay_ZF_120hpf_JAW_legacy: (Legacy) Oregon State University Tanguay Lab 120 Hour Post-fertilization zebrafish Assay for Jaw Malformation (AID 2283638)
Protocol: Tanguay_ZF_120hpf_legacy is a whole embryo, multiplexed endpoint assay using zebrafish larvae exposed for 120 hours post fertilization on a 96-well plate.Tanguay_ZF_120hpf_JAW_legacy is one of one assay component(s) measured or calculated from the Tanguay_ZF_120hpf_legacy assay. It is designed to make measurements of zebrafish development as detected with brightfield microscopy of developing zebrafish embryos.Data from the assay component Tanguay_ZF_120hpf_JAW_legacy was analyzed into 1 assay endpoints. This assay endpoint, Tanguay_ZF_120hpf_JAW_legacy, was analyzed in the positive analysis fitting direction relative to DMSO as the negative control and baseline of activity. […]
Zebrafish husbandry: Tropical 5D wild-type adult zebrafish were housed in at an approximate density of 1000 per 100 gallon tank at the Sinnhuber Aquatic Research Laboratory, Oregon State University, Corvallis, OR. […] At 24 hpf, embryos were assessed for photomotor response using a custom photomotor response analysis tool (PRAT) and for developmental toxicity endpoints (MO24: mortality at 24 hpf, DP: developmental progression, SM: spontaneous movement, and NC: notochord distortion). At 120 hpf, locomotor activity was measured using Viewpoint Zebralab and assessed for 18 endpoints. […] If mortality occurred for an embryo (at either 24 or 120 hpf), the non-mortality endpoints were not measured.

[2] = Tanguay_ZF_120hpf_OTIC_legacy: (Legacy) Oregon State University Tanguay Lab 120 Hour Post-fertilization zebrafish Assay for Otic Vesicle Malformation (AID 2283639)
How it was run: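 Tropical 5D wild-type zebrafish embryos were exposed statically in sealed, foil-covered plates at 28C until 120 hpf, with 0.64% (vol/vol) DMSO final. Otic vesicle malformation was scored present/absent by brightfield microscopy, with DMSO as baseline.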

[3] = Tanguay_ZF_120hpf_PE_legacy: (Legacy) Oregon State University Tanguay Lab 120 Hour Post-fertilization zebrafish Assay for Pericardial Edema (AID 2283640)
How it was run: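 Scoring was binary, by brightfield microscopy at 120 hpf, and skipped where mortality occurred. Wild-type embryos were kept under sealed, foil-covered static exposure at 28C in 0.64% (vol/vol) DMSO.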

[4] = Tanguay_ZF_120hpf_BRAI_legacy: (Legacy) Oregon State University Tanguay Lab 120 Hour Post-fertilization zebrafish Assay for Brain Malformation (AID 2283641)
How it was run: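 Binary brightfield scoring of brain malformation at 120 hpf in Tropical 5D larvae held under static exposure at 28C (0.64% v/v DMSO), non-mortality endpoints skipped if dead. Positive control: 5uM trimethyltin chloride; fit versus DMSO.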

[5] = Tanguay_ZF_120hpf_SOMI_legacy: (Legacy) Oregon State University Tanguay Lab 120 Hour Post-fertilization zebrafish Assay for Somite Malformation (AID 2283647)
How it was run: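 Binary somite-defect scoring at 120 hpf, omitted for embryos that died, in wild-type (Tropical 5D) zebrafish with chorion removed by pronase at 4 hpf; static exposure began 6 hpf, single embryos per well, 28C, 0.64% DMSO; fitted positive versus DMSO.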

[6] = Tanguay_ZF_120hpf_PFIN_legacy: (Legacy) Oregon State University Tanguay Lab 120 Hour Post-fertilization zebrafish Assay for Pectoral Fin Malformation (AID 2283648);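 note: each larva judged yes or no for fin defect by brightfield with dead larvae skipped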
How it was run: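 Tropical 5D wild-type embryos, dechorionated with pronase at 4 hpf, were placed singly in wells at 6 hpf and statically exposed until 120 hpf at 28C, sealed and dark, with 0.64% (vol/vol) final DMSO; pectoral fin malformation scored present/absent.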

[7] = Tanguay_ZF_120hpf_CFIN_legacy: (Legacy) Oregon State University Tanguay Lab 120 Hour Post-fertilization zebrafish Assay for Caudal Fin Malformation (AID 2283649)
How it was run: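 Binary brightfield scoring of caudal fin defects at 120 hpf after static, light-shielded exposure at 28C from 6 hpf. Tropical 5D embryos, chorion removed with pronase at 4 hpf, final DMSO 0.64%.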

[8] = Tanguay_ZF_120hpf_PIG_legacy: (Legacy) Oregon State University Tanguay Lab 120 Hour Post-fertilization zebrafish Assay for Pigmentation Malformation (AID 2283650)
How it was run: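 Tropical 5D wild-type zebrafish embryos, dechorionated with pronase at 4 hpf, were exposed singly from 6 hpf to 120 hpf statically at 28C in sealed, dark plates with 0.64% DMSO; pigmentation scored present/absent by brightfield microscopy, fitted against DMSO.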

[9] = Tanguay_ZF_120hpf_SWIM_legacy: (Legacy) Oregon State University Tanguay Lab 120 Hour Post-fertilization zebrafish Assay for Swim Bladder Malformation (AID 2283654);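 note: swim bladder malformation in each larva scored yes or no under brightfield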
How it was run: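 Dechorionated Tropical 5D wild-type embryos, placed singly from 6 hpf, were statically exposed at 28C to 120 hpf with 0.64% DMSO final; swim bladder malformation was scored present/absent by brightfield microscopy, gain of signal relative to DMSO controls.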

[10] = Tanguay_ZF_120hpf_TRUN_legacy: (Legacy) Oregon State University Tanguay Lab 120 Hour Post-fertilization zebrafish Assay for Truncated Body (AID 2283655)
How it was run: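 Binary presence/absence of truncated body is recorded at 120 hpf by brightfield, with non-mortality endpoints skipped after death. Exposure is static from 6 hpf in sealed dark plates at 28C, using dechorionated wild-type zebrafish, 0.64% DMSO.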

Measured: outcome

CS(=O)(=O)OCCCCOS(C)(=O)=O
inactive: all assays above
